Screening data deposited in PubChem by Broad Institute.
Vaccinia stage – blocks a specific stage of Vaccinia orthopoxvirus infection. Vaccinia-infected cells, mCherry/Venus stage reporter fluorescence; stronger effect = lower value. activity change (mCherry), % (no concentration beside the values). 0.01% of 89,000 active. AID 1053133; in the data active = activity change below about -37%, passing the limit was not always enough; tested in A549 cells
* marks the source's active call; other numbers are inactive results. Many of the other results were omitted from the sample, so hits are more common in it than they were.

SMILES	Vaccinia stage
C[C@H]1CN([C@@H](C)CO)C(=O)c2cc(-c3cccc(C#N)c3)cnc2O[C@@H]1CN(C)C(=O)C1CCCCC1	20
O=C(C[C@H]1CC[C@H]2[C@@H](COC[C@@H](O)CN2Cc2cc(F)ccc2F)O1)NCc1ccc(F)cc1	-9
C[C@@H]1CCCCO[C@@H](CN(C)C(=O)Nc2ccc(C(F)(F)F)cc2)[C@@H](C)CN([C@H](C)CO)C(=O)c2cc(NC(=O)c3ccncc3)ccc2O1	-25
CO[C@@H]1CN(C)C(=O)c2ccc(NC(=O)CC(F)(F)F)cc2OC[C@@H](C)N(C(=O)C2CC2)C[C@@H]1C	3
O=C(C[C@H]1C=C[C@H](NC(=O)c2ccccc2)[C@H](CO)O1)NCc1ccc(Oc2ccccc2)cc1	-1
CCCNC(=O)Nc1ccc2c(c1)OC[C@@H](C)N(C(C)=O)C[C@@H](C)[C@H](OC)CN(C)C2=O	7
C[C@@H]1CCCCO[C@@H](CN(C)C(=O)Nc2ccccc2)[C@@H](C)CN([C@@H](C)CO)C(=O)c2cc(NC(=O)CCC(F)(F)F)ccc2O1	-16
O=C(C[C@H]1C=C[C@H](NS(=O)(=O)c2ccc(F)cc2)[C@@H](CO)O1)NCc1ccccc1F	1
CN(C)C(=O)c1ccc(-c2cccc(-c3nc(C(=O)NC4CCCCC4)cc4c3[C@@H](CCO)N([S@](=O)C(C)(C)C)C4)c2)cc1	-51*
COCC#Cc1ccc2c(c1)O[C@H](CN(C)C(=O)c1ccccc1)[C@@H](C)CN([C@@H](C)CO)S2(=O)=O	-7
O=C(C[C@@H]1C=C[C@@H](NS(=O)(=O)c2ccccc2)[C@@H](CO)O1)N1CCc2ccccc2C1	2
COCC(=O)Nc1ccc2c(c1)OC[C@H](C)N(Cc1ccncc1)C[C@H](C)[C@@H](OC)CN(C)C2=O	9
CN1C(=O)c2cc(NC(=O)c3ccc(Cl)cc3)ccc2OC[C@@H]2O[C@@H](CC(=O)NCc3cccc(F)c3)CC[C@@H]21	-28
CCS(=O)(=O)Nc1ccc2c(c1)C(=O)N(C)C[C@@H](OC)[C@H](C)CN(Cc1ccccn1)[C@H](C)CO2	9
Cc1noc(C)c1S(=O)(=O)Nc1ccc2c(c1)CC(=O)N([C@@H](C)CO)C[C@@H](C)[C@H](CN(C)S(=O)(=O)c1cn(C)cn1)O2	4
CC(C)NC(=O)N[C@H]1CC[C@@H](CCNS(=O)(=O)c2ccc(F)cc2)O[C@H]1CO	9
O=C(C[C@@H]1C[C@@H]2c3cc(NC(=O)CC4CC4)ccc3O[C@@H]2[C@@H](CO)O1)NCc1cccnc1	-1
CN(C)C(=O)c1ccc(-c2cccc(-c3nc(C(=O)NC4CCCC4)cc4c3[C@H](CCO)N([S@@](=O)C(C)(C)C)C4)c2)cc1	-36*
CN(C)CC#Cc1cccc(-c2nc(C(=O)N[C@@H]3CCN(Cc4ccccc4)C3)cc3c2[C@H](CCO)N(S(=O)C(C)(C)C)C3)c1 (stereo not given in full)	-13
CCS(=O)(=O)Nc1ccc2c(c1)C(=O)N(C)[C@H]1CC[C@H](CC(=O)OC)O[C@@H]1CO2	2
COc1ccccc1-c1ccc2c(c1)[C@@H]1[C@@H](CCN1C(=O)C1CCCCC1)[C@@H](CO)N2	-86*
Cc1noc(C)c1NC(=O)N(C)C[C@@H]1Oc2ccc(NC(=O)c3ccncc3)cc2C(=O)N([C@H](C)CO)C[C@@H]1C	19
Cc1ccc(S(=O)(=O)Nc2ccc3c(c2)CC(=O)N([C@@H](C)CO)C[C@@H](C)[C@H](CN(C)Cc2ccc(C(=O)O)cc2)O3)cc1	0
C[C@@H]1CN([C@@H](C)CO)C(=O)c2cc(NC(=O)CCC(F)(F)F)ccc2O[C@@H](C)CCCCO[C@@H]1CN(C)C(=O)Nc1ccc(F)cc1	13
C[C@@H]1CN([C@H](C)CO)C(=O)Cc2cc(NC(=O)NC3CCCCC3)ccc2O[C@H]1CN(C)Cc1ccc(C(F)(F)F)cc1	-26
SMILES	Vaccinia stage
COc1ccc(S(=O)(=O)N[C@H]2C=C[C@@H](CC(=O)NCCc3ccncc3)O[C@H]2CO)cc1	2
COc1ccc(NC(=O)N(C)C[C@@H]2OCCCC[C@@H](C)Oc3ccc(NC(=O)Nc4c(C)noc4C)cc3C(=O)N([C@@H](C)CO)C[C@H]2C)cc1	8
C[C@H](CO)N1C[C@H](C)[C@@H](CN(C)C(=O)c2ccc(F)cc2)Oc2cc(C3=CCCCC3)ccc2S1(=O)=O	-28
O=S(=O)(c1ccccc1)N1CC2(C1)[C@H](c1ccccc1)[C@H](CO)N2CC1CC1	21
CC(C)CC#Cc1ccc2c(c1)O[C@@H](CN(C)Cc1ccc(C(=O)O)cc1)[C@H](C)CN([C@@H](C)CO)S2(=O)=O	-7
CN(C)C(=O)c1ccc(-c2cccc(-c3nc(C(=O)NC4CCC4)cc4c3[C@@H](CCO)N([S@](=O)C(C)(C)C)C4)c2)cc1	-11
COc1ccc(S(=O)(=O)N[C@H]2C=C[C@H](CC(=O)NCCc3ccncc3)O[C@@H]2CO)cc1	3
C[C@H](NC(=O)C[C@H]1C[C@H]2c3cc(NC(=O)C4CCOCC4)ccc3O[C@H]2[C@H](CO)O1)c1ccccc1	9
NC(=O)[C@H]1[C@@H]2C(=O)O[C@@H](c3ccccc3)[C@@H](c3ccccc3)N2[C@@H](c2ccc(O)cc2)[C@]12C(=O)Nc1ccc(C#CC3(O)CCCCCC3)cc12	13
COc1ccc2c3c(n(C)c2c1)[C@H](CO)N(C(=O)CN1CCOCC1)CC31CCN(C(C)=O)CC1	9
C[C@H]1CN([C@@H](C)CO)C(=O)c2cccc(NC(=O)Nc3ccc4c(c3)OCO4)c2O[C@@H]1CN(C)Cc1ccc(C(=O)Nc2ccccc2N)cc1	-1
OC[C@@H]1Nc2ccc(-c3ccccc3)cc2[C@H]2[C@@H]1CCN2Cc1ccc(F)cc1	-27
CN(C)C(=O)c1ccc(-c2cccc(-c3nc(C(=O)NCc4ccccc4)cc4c3[C@@H](CCO)N([S@](=O)C(C)(C)C)C4)c2)cc1	-15
COCc1cn(CC[C@@H]2CC[C@H](NC(=O)Nc3ccc(OC)cc3)[C@H](CO)O2)nn1	0
CO[C@@H]1CN(C)C(=O)c2ccc(NC(C)=O)cc2OC[C@H](C)N(Cc2ccncc2)C[C@H]1C	8
CCC(=O)Nc1ccc2c(c1)OC[C@H](C)N(C(=O)Cc1cccnc1)C[C@H](C)[C@@H](OC)CN(C)C2=O	11
CCO[C@@H]1OC(C(=O)Nc2ccccc2)=C[C@H](c2cn(C(C)=O)c3ccccc23)[C@H]1CCCO	-20
O=C(C[C@@H]1CC[C@H](NC(=O)Nc2ccccc2F)[C@@H](CO)O1)NCc1ccc(-c2ccccc2)cc1	-27
CO[C@H]1CN(C)C(=O)c2ccc(NC(=O)CC(F)(F)F)cc2OC[C@H](C)N(C(C)=O)C[C@H]1C	17
COc1ccccc1-c1ccc2c(c1)[C@@H]1[C@@H](CCN1C(=O)C1CC1)[C@@H](CO)N2	-31
COCC(=O)N1C[C@H](C)[C@@H](OC)CN(C)C(=O)c2cc(NC(=O)Nc3cccc(F)c3)ccc2OC[C@H]1C	5
CCCNC(=O)N1CC2(C1)CN(C(=O)c1ccncc1)[C@H](CO)c1[nH]c3cc(OC)ccc3c12	22
O=C(c1ccc(F)cc1)N1C[C@@H]2[C@H](c3ccccc31)[C@@H](CO)N2Cc1ccc2c(c1)OCO2	10
COc1cccc(-c2ccc([C@@H]3[C@H]4CN(C(=O)C5CC5)CC(=O)N4[C@H]3CO)cc2)c1	-20
